Experiment [1] is described as follows: qHTS assay for small molecules that induce genotoxicity in human embryonic kidney cells expressing luciferase-tagged ATAD5 (AID 651632). Note: nearly all actives have a fitted effect of over 15% in size. Note: potency is the fitted concentration of half-maximal effect. A digest of the protocol:
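Test compounds were delivered by pin tool onto HEK293T reporter cells (2,000/well) expressing ATAD5 fused to luciferase. After 16 hr at 37C, 5% CO2, Amplite was added for 30 min at room temperature and luminescence was measured.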

Experiment [2] is described as follows: qHTS assay for small molecule agonists of the p53 signaling pathway - cell viability (AID 651633; calls by dose curve; note: nearly all actives have a fitted effect of over 30% in size; note: potency is the fitted concentration of half-maximal effect). In a few lines: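 Viability counter-read: CellTiter-Glo luminescence (30 min, room temperature) in the same p53RE-bla plates. These plates had been exposed to compounds for 16 h at 37 C.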
Experiment [3] in a line: qHTS assay for small molecules that induce genotoxicity in human embryonic kidney cells expressing luciferase-tagged ATAD5 - cell viability (AID 651634; calls by dose curve; note: nearly all actives have a fitted effect of over 25% in size; note: potency is the fitted concentration of half-maximal effect). In a few lines: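 Quantitative high-throughput format. HEK293T cells expressing ATAD5 fused to luciferase were plated at 2,000 cells/well and treated 15.5 hr with compound versus DMSO. Viability was determined by fluorescent live-cell protease substrate, 30 min at 37C.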

Experiment [4] is described as follows: qHTS assay for small molecule disruptors of the mitochondrial membrane potential - cell viability (AID 720634; calls by dose curve;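 note: human HepG2 liver cancer cells; series mostly up to about 83 µM; nearly all actives have a fitted effect of over 20% in size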). In a few lines: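 Same-well counter-screen: following the MMP dye addition, CellTiter-Glo was added to 1 hr compound-treated HepG2 cells and luminescence read after 30 min at room temperature.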
Experiment [5] can be described thus: qHTS assay for small molecule disruptors of the mitochondrial membrane potential (AID 720635). In a few lines:
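Mitochondrial membrane potential tracked with Mito-MPS dye, red aggregates (ex 540/em 590 nm) against green monomers (ex 490/em 535 nm). Compound treatment 1 hr at 37C, dye 30 min in HepG2.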

Experiment [6] in a line: qHTS assay to test for compound auto fluorescence at 590 nm (red) in HepG2 cells (AID 720674). A digest of the protocol:
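We screened compounds on adherent HepG2 cells, incubating them for an hour at 37 C in 5% CO2 before reading emission at 590 nm under 540 nm excitation; values reflect equivalence to Rose Bengal sodium fluorescence.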

Experiment [7] is described as follows: qHTS assay to test for compound auto fluorescence at 535 nm (green) in HepG2 cells (AID 720675).
A short description of experiment [8]: qHTS assay to test for compound auto fluorescence at 590 nm (red) in HEK293 cells (AID 720679). A digest of the protocol:
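Autofluorescence equivalency to Rose Bengal sodium, 540/590nm, in HEK293 cells exposed overnight to 23 nL compound per well.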

Experiment [9] can be described thus: qHTS assay to test for compound auto fluorescence at 535 nm (green) in HEK293 cells (AID 720680).
Experiment [10] is described as follows: qHTS assay to test for compound auto fluorescence at 460 nm (blue) in HEK293 cell free culture (AID 720681). In a few lines:
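Blue fluorescence (Ex 405/Em 460 nm, triamterene-equivalent) was read immediately after pin transfer of compound or DMSO into medium (DMEM, 10% FBS) without cells.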

A short description of experiment [11]: qHTS assay to test for compound auto fluorescence at 535 nm (green) in HEK293 cell free culture (AID 720682). A digest of the protocol:
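Green-label autofluorescence (485 nm excitation, 535 nm emission) measured on compound added to cell-free culture medium (DMEM, 10% FBS). Output is expressed relative to fluorescein.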

Experiment [12] in a line: qHTS assay to test for compound auto fluorescence at 590 nm (red) in HEK293 cell free culture (AID 720683). A digest of the protocol:
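Red-channel autofluorescence of compounds in culture medium (DMEM, 10% FBS), no cells, measured at 540/590 nm. Rose Bengal sodium is the reference fluorophore for equivalence.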

Experiment [13] is described as follows: qHTS assay to test for compound auto fluorescence at 590 nm (red) in HepG2 cell free culture (AID 720684). A digest of the protocol:
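Cell-free; medium MEM + 10% FBS; compound or DMSO added by pintool; read Ex 540/Em 590 nm; Rose Bengal sodium as red reference fluorophore.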

Experiment [14] can be described thus: qHTS assay to test for compound auto fluorescence at 460 nm (blue) in HepG2 cell free culture (AID 720685). In a few lines:
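Cell-free plates of MEM plus 10% FBS received 23 nL compound or DMSO vehicle; blue-channel (405/460 nm) intensity scored against triamterene as reference fluorophore.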

Experiment [15] in a line: qHTS assay to test for compound auto fluorescence at 535 nm (green) in HepG2 cell free culture (AID 720686).
Experiment [16] can be described thus: qHTS assay to test for compound auto fluorescence at 460 nm (blue) in HEK293 cells (AID 720678). A digest of the protocol:
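Auto fluorescence in the blue band was quantified as triamterene equivalency. HEK293 cells were seeded at 2,000/well, dosed after a 4-5 hr attachment, and kept overnight at 37C before the 405/460 nm reading.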

Experiment [17] is described as follows: qHTS assay to test for compound auto fluorescence at 460 nm (blue) in HepG2 cells (AID 720687). In a few lines:
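Blue-channel autofluorescence (Ex/Em 405/460 nm, triamterene-equivalent) was measured after 1 hr compound exposure at 37 C, 5% CO2. Cells were HepG2, plated overnight at 37 C in MEM plus 10% FBS.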

The target of experiment [18] is Glucocorticoid receptor (Homo sapiens) (UniProt P04150). Kind of experiment: qHTS assay to identify small molecule agonists of the glucocorticoid receptor (GR) signaling pathway (AID 720691; active = well fitted activation curve with a large enough effect in the signal ratio in the repeat runs, not every such curve was filed as active; the % refers to the signal ratio). In a few lines:
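A HeLa cervical cancer line expressing GR and a glucocorticoid response element-driven beta-lactamase gene is treated with compounds for 18 h; LiveBLAzer B/G FRET substrate is then applied and fluorescence read.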

For experiment [19] the target is unchanged. Kind of experiment: qHTS assay to identify small molecule antagonists of the glucocorticoid receptor (GR) signaling pathway (AID 720692; active = well fitted inhibition curve with a large enough effect in the signal ratio in the repeat runs, not every such curve was filed as active; the % refers to the signal ratio; note: potency is the fitted concentration of half-maximal effect). A digest of the protocol: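 GRE-bla HeLa line, dex-stimulated (5 nM final). Compound exposure 18 h, 37 C. Beta-lactamase FRET read after 2 h RT substrate.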

Where “and” joins values, the source holds several entries; their conditions need not be identical. Equal entries are not always repeated. Results filed as inconclusive are left out. Some structures have more than one record in an assay (separate samples or runs), and their calls can disagree. Calls of active or inactive are those of the source. Unless noted, calls come from the whole dose curve; as a rule, active = well fitted curve in the direction sought with a large enough effect in the repeat runs; inconclusive = weak or mixed curves; inactive = no such curve, though single readings can be large; an effect the other way counts as inactive or inconclusive.

Glucocorticoid receptor (Homo sapiens), sequence (P04150 whole entry, looked up): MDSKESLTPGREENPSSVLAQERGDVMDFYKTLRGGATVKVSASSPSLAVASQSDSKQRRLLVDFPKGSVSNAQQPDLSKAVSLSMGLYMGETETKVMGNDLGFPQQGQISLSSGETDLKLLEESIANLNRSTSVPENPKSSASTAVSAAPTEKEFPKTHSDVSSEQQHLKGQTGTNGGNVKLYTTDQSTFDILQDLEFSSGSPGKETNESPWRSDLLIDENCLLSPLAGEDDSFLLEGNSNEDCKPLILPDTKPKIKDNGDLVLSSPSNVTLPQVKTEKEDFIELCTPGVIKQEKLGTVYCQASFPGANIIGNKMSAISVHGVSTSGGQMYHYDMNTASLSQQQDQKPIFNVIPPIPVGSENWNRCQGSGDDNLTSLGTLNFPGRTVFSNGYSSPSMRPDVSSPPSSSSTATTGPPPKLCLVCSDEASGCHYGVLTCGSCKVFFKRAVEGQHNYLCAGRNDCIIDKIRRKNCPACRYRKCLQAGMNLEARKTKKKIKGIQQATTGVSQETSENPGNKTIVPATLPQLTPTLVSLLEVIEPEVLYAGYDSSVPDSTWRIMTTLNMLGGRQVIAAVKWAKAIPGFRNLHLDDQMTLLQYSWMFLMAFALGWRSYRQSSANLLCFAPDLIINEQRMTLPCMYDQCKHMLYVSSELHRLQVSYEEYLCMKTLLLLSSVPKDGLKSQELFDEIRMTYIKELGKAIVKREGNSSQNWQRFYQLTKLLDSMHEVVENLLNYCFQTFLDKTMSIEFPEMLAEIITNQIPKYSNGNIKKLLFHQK

Consider `CC1C(=O)C[C@]2(C(C)C)C[C@H]12` (stereo not given in full), for which the Potency result in experiment [1], in experiment [2], in [3], in experiment [4] and in experiment [5] was “inactive” in each case. Besides, the call in experiment [6], in experiment [7], in [8], in experiment [9], in [10] and in experiment [11] was inactive. The result in [12], in experiment [13], in [14] and in experiment [15] was inactive.
Regarding `O=Cc1ccc(Cl)cc1Cl`, the Potency result in experiment [1], in [2], in experiment [3] and in experiment [4] was “inactive” in each case. The molecule was classed as inactive in experiment [6], in experiment [7], in experiment [16], in experiment [8], in [9] and in experiment [10]. Besides, the molecule was classed as inactive in experiment [11], in experiment [12], in [13], in [14], in experiment [15] and in experiment [17]. Also, the call in experiment [18] was inactive.
Take `C=CC[C@]1(O)CC[C@H]2[C@@H]3CCC4=CC(=O)CCC4=C3C=C[C@@]21C`: the Potency result in [1], in experiment [2], in experiment [3], in experiment [4] and in experiment [5] was “inactive” in each case. The molecule was classed as inactive in [6], in experiment [7], in experiment [16], in [8], in experiment [9] and in [10]. Further, the molecule was classed as inactive in [11], in experiment [12], in [13], in [14], in experiment [15] and in [17]. For the same molecule, the molecule was classed as inactive in experiment [18]. Besides, the Potency in experiment [19] was 301 nM (active).
`CCn1cc[n+](C)c1`: the Potency result in [1], in experiment [2], in experiment [3], in experiment [4] and in experiment [5] was “inactive” in each case. Also, the result in experiment [6], in [7], in [16], in [8], in [9] and in experiment [10] was inactive. In addition, the call in experiment [12], in [13], in [14], in [15] and in [17] was inactive.
As to `N#CCC#N`, the Potency entry in experiment [1], in experiment [2], in [3], in experiment [4] and in experiment [19] was “inactive” in each case. The molecule was classed as inactive in experiment [6], in experiment [7], in experiment [16], in experiment [8], in [9] and in experiment [10]. Also, the result in [11], in experiment [12], in experiment [13], in experiment [14], in experiment [15] and in experiment [17] was inactive.
Take `CCC(Cl)CCl` (stereo not given): the Potency result in experiment [1], in experiment [2], in [3] and in experiment [4] was “inactive” in each case. Also, the result in experiment [6], in experiment [7], in [9], in experiment [10], in [11] and in experiment [12] was inactive. For the same molecule, the molecule was called inactive in experiment [13], in experiment [14] and in experiment [15].
As for `Cl/C=C\Cl`, the Potency result in [1], in experiment [2], in experiment [3], in experiment [4] and in [19] was “inactive” in each case. Besides, the call in experiment [6], in experiment [7], in experiment [8], in experiment [9], in [10] and in [12] was inactive. Also, the call in experiment [13], in [14], in [15] and in experiment [17] was inactive.
For `ClP(Cl)(Cl)(Cl)Cl`, the Potency entry in [1], in experiment [2], in experiment [3], in [4] and in experiment [19] was “inactive” in each case. Also, the result in [7], in experiment [16], in experiment [8], in experiment [9], in experiment [11] and in experiment [12] was inactive. In addition, the result in experiment [13], in experiment [14], in experiment [15], in experiment [17] and in experiment [18] was inactive.
As for `O=C(CBr)c1ccccc1`, the Potency entry in [1], in [2], in [3] and in experiment [4] was “inactive” in each case. The result in experiment [6], in experiment [7], in [8], in experiment [9], in experiment [10] and in [11] was inactive. Also, the outcome in [12], in [13], in [14], in experiment [15], in [17] and in experiment [18] was inactive.
In the case of `C[C@@H]1CC[C@H]2[C@@H](C)C(=O)O[C@@H]3O[C@@]4(C)CC[C@@H]1[C@]32OO4`, the Potency entry in [1], in experiment [2], in experiment [4] and in experiment [19] was “inactive” in each case. In addition, the Potency in experiment [3] is 1060 nM (active). Further, the result in experiment [7], in [8], in [9], in [10], in experiment [12] and in experiment [13] was inactive. Also, the outcome in [14], in experiment [15], in experiment [17] and in [18] was inactive.
As for `Cc1ccccc1CCl`, the Potency result in [1], in experiment [2], in experiment [3] and in [4] was “inactive” in each case. The outcome in [6], in experiment [7], in [8], in experiment [9], in experiment [10] and in [12] was inactive. Also, the call in experiment [13], in experiment [14], in [15], in experiment [17] and in experiment [18] was inactive.
For `O=C(CCl)c1ccc(Cl)cc1Cl`, the Potency is 18.8 µM (active) and 43.3 µM (active) in experiment [1]; 5.96 µM (active) and 9.69 µM (active) and inactive in [2]. The Potency result in experiment [3] and in [4] was “inactive” each time. The molecule was called inactive in experiment [6], in experiment [7], in experiment [16], in experiment [8], in [9] and in experiment [11]. The molecule was classed as inactive in experiment [12], in [13], in experiment [14], in [15], in [17] and in [18].
